Bioassay records: PubChem BioAssay, National Center for Advancing Translational Sciences (NCATS)
Pf growth 48h – Primary qHTS for delayed death inhibitors of the malarial parasite plastid, 48 hour incubation; 310,000 compounds, 5.9% hits; AID 504832, 2011; P. falciparum luciferase growth in erythrocytes, 48 h; Potency, µM (top dose mostly 28.7 µM), for the others: at the top dose activity change, negative = inhibition, hits mostly inhibitors
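Firefly luciferase activity from engineered P. falciparum reports growth; inhibitors lower the luminescent signal. Cultures contained 2% hematocrit erythrocytes at 0.1% final parasitemia.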
AmpC inh no detg – qHTS Inhibitors of AmpC Beta-Lactamase (assay without detergent); AmpC nitrocefin hydrolysis, absorbance 480 nm, 0.0001% Triton; Potency, µM (highest dose often 57.1 µM), for the others: at the top dose activity change, negative = inhibition, hits mostly inhibitors; 330,000 compounds, 0.52% hits; AID 485341, 2010;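 further: plate controls were no compound for no effect and no enzyme for full effect; nearly all actives have a fitted effect of over 20% in size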
Target sequence (P00811 whole entry, looked up): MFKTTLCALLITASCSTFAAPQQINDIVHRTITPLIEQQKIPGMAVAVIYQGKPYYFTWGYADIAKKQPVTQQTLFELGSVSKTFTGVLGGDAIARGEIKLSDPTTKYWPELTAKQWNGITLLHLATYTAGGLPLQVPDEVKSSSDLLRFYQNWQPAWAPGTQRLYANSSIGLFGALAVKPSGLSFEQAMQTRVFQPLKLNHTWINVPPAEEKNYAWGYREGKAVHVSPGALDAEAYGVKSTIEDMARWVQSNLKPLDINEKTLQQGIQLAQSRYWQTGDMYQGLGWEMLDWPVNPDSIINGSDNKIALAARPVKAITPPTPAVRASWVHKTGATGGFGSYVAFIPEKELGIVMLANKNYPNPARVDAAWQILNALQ
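20 mM phosphate pH 7.0 + 0.01% (detergent screen) or 0.0001% Triton X-100; 5.3 nM AmpC reagent; cpd preinc 15 min RT; nitrocefin (800 uM stock) to start; A480 q20 s × 4 min; Activity was normalised to no-enzyme and no-compound control wells.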
AMA1 RON2 block – qHTS for Inhibitors of AMA1-RON; Towards Development of Antimalarial Drug Lead: Primary Screen; Plasmodium falciparum AMA1 (3D7) - RON2 peptide interaction; AlphaScreen AMA1-biotinylated RON2 peptide binding; Potency, µM (series often up to 58.2 µM), inactives show at the highest dose activity change, negative = inhibition, actives largely listed as inhibitors; 360,000 compounds, 0.2% hits;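 further: 0% = vehicle wells and -100% = peptide control; nearly all actives have a fitted effect of over 45% in size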
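AMA1 (3D7) with his tag at 25 nM final met compounds first, then biotinylated RON2 peptide at 25 nM; detection used donor plus acceptor beads, 10 µg/mL apiece, read by AlphaScreen after 30 min at room temperature.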
HCV inhibitor – qHTS Assay for Inhibitors of Hepatitis C Virus (HCV) | Huh7.5.1 HCVcc-Cre infection, luciferase reporter, 44 h | Potency, µM (series often up to 41.8 µM), for the others: at the highest dose activity change, negative = inhibition, most hits filed as inhibitors | 340,000 compounds, 3.4% hits
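Infectious HCVcc-Cre (~0.5 moi) was added to cells just after compound, with cells seeded 4 h earlier at 1,000 per well. Luciferase activity after 44 h culture reported infection; substrate was incubated 15 min at room temperature before reading.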
Pf growth 96h – Primary qHTS for delayed death inhibitors of the malarial parasite plastid, 96 hour incubation. Potency, µM (doses to about 28.7 µM), without a hit: at the top dose activity change, negative = inhibition, usual class: inhibitors. AID 504834, 2011. 320,000 compounds, 6.9% hits. P. falciparum luciferase reporter growth, 96 h
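Compounds incubated with erythrocytes infected by luciferase-expressing P. falciparum (2% hematocrit, 0.05% parasitemia final) for 96 hours, 37 C in 5% CO2. Growth inhibition scored as decreased luciferase luminescence.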
AmpC inh detg – qHTS Inhibitors of AmpC Beta-Lactamase (assay with detergent); P00811; AmpC hydrolysis of nitrocefin, absorbance 480 nm, 0.01% Triton; 370,000 compounds, 0.041% hits; Potency, µM (series often up to 114 µM), for inactives: at the highest dose activity change, negative = inhibition, actives largely listed as inhibitors;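 further: 0% = no-compound wells and -100% = no-enzyme wells; nearly all actives have a fitted effect of over 25% in size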
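AmpC (5.3 nM in the dispensed reagent) in 20 mM phosphate pH 7.0 with 0.01% (detergent screen) or 0.0001% Triton X-100 was preincubated with compounds for 15 min at room temperature. Nitrocefin was then added from an 800 uM solution, and hydrolysis was followed at 480 nm.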
* = called active by the depositor; ? = inconclusive; · = no result shown; [ ] = remark or other dose. This is a sample that favours compounds with a hit; in the whole collection about 11% have one here. The call rests on the fitted dose curve; in most records, active means well fitted curve in the direction sought with a large enough effect; inconclusive means small, poorly fitted or top-dose-only effect, or another doubt; inactive means no such curve, though single readings can be large; an effect the other way counts as inactive or inconclusive. Unless noted, on the % scale 0 is the no-effect control and ±100 the full control effect; potency means the concentration at half of the fitted maximal effect.

SMILES	Pf growth 48h	AmpC inh no detg	AMA1 RON2 block	HCV inhibitor	Pf growth 96h	AmpC inh detg
CCOC(=O)Cc1csc(NC(=O)C(NC(=O)C2CCCCC2)C(C)C)n1 (centres undefined)	-7.3%	-14.1%	7.5%	-18.9%	?	?
COc1ccc(-c2nc(-c3ccccc3)c(-c3cc([N+](=O)[O-])ccc3C)[nH]2)cc1O	5.22µM*	-46.5%	-20.1%	?	?	-0.6%
COc1cc(/C=C/c2nc(C#N)c(N3CCCCC3)o2)cc(OC)c1OC	·	·	·	·	·	16.8%
CCc1ccc(N(CC)C(=O)Cn2nc(Cc3cccnc3)c3ccccc3c2=O)cc1	·	·	·	·	·	17.0%
CC(C)c1ccc2oc(=O)cc(CN3CCN(c4ccc(F)cc4)CC3)c2c1	13.1µM*	-3.5%	-25.9%	-1.3%	·	?
O=C(CSc1ncnc2c1cnn2-c1ccccc1)NC1CCCC1	53.7%	?	-9.5%	10µM*	62.4%	-7.5%
CCn1cc(C(=O)NC2CCCCC2C)c(=O)c2ccc(C)nc21 (centres undefined)	1.3%	·	-15.2%	-16.1%	11.7µM*	-11.6%
COC(=O)[C@@]12CCCCN1[C@H](c1ccc(-c3cc(C(C)=O)cs3)cc1)[C@H]1C(=O)N(C)C(=O)[C@H]12	?	-11.1%	-1.3%	18.7%	2.0%	1.3%
O=Cc1s/c(=N\S(=O)(=O)c2ccccc2)n(CCCCl)c1Cl	3.8%	-33.2%	-11.2%	4.47µM*	1.4%	?
CCOCCCN1C(=O)c2[nH]nc(-c3ccccc3O)c2C1c1ccc(CC)cc1 (centres undefined)	·	·	·	·	·	-7.0%
Cc1ccc(NC(=O)C2CCCN(C(=O)c3ccc(Cl)cc3)C2)cc1S(=O)(=O)N1CCOCC1 (centres undefined)	?	72.9%	-11.2%	3.98µM*	7.38µM*	-10.7%
CS(=O)(=O)N(CC(=O)N1CCCC1)c1ccc(Cl)cc1	5.0%	-16.9%	10.7%	15.8%	?	-0.5%
CC[n+]1ccc(/C=C/c2ccc(N(C)C)cc2)c2ccccc21	0.586µM*	21.6%	28.2µM*	4.47µM*	9.8%	-8.5%
COc1ccc(-c2nc3ccccn3c2NC2CCCCC2)cc1SC1CCCCC1	11.7µM*	-3.6%	-10.8%	?	?	-13.1%
CN(C)S(=O)(=O)c1cccc(NC(=O)c2ccc(N3CCCC3=O)cc2)c1	·	-12.3%	-3.0%	22.4µM*	·	·
CC(=O)N1c2ccc(Cl)cc2C2C=CCC2C1c1cccc2ccccc12 (centres undefined)	13.1µM*	23.8%	-11.1%	?	8.7%	4.3%
COc1cc2ccnc(Cc3cccc(OC)c3OC)c2cc1OC	-11.8%	14.7%	-3.3%	?	45.6%	5.2%
O=C(CSc1nc(=O)n(CCN2CCOCC2)c2c1CCC2)Nc1ccc(Cl)c(Cl)c1	·	·	·	·	·	-0.4%
O=C(NNC(=O)C1CCN(Cc2ccc(F)cc2Cl)CC1)Nc1ccc([N+](=O)[O-])cc1	-8.7%	?	68.2%	11.2µM*	-16.2%	-3.1%
Cc1cccc(C)c1NC(=O)N1CCC(C(N)=O)(N2CCCCC2)CC1	·	·	·	·	·	23.4%
CC(=O)Nc1ccc(NC(=O)C2CCCN(C(=O)c3ccc(Cl)cc3)C2)cc1 (centres undefined)	-13.6%	-8.4%	-2.9%	21.2%	0.0%	2.3%
CC1CCN(CC(=O)Nc2ccc(C(=O)N3CCCCC3)cc2)CC1	0.0%	0.7%	0.8%	19.6%	3.29µM*	3.5%
COc1cccc(/C=N/NC(=O)c2[nH]c(C)c(C(=O)N/N=C/c3cccc(OC)c3)c2C)c1	43.3%	-19.1%	-20.3%	10µM*	?	?
CC(C)(C)C1CCC(OC(=O)c2ccncc2)CC1 (centres undefined)	11.7µM*	-13.6%	4.1%	27.0%	8.8%[5.75 µM]	?
CCOc1ccc(OCC)c(NC(=O)CN2CCC(NC(=O)c3cccc(F)c3)CC2)c1	?	36.5%	-13.0%	?	?	-7.6%
SMILES	Pf growth 48h	AmpC inh no detg	AMA1 RON2 block	HCV inhibitor	Pf growth 96h	AmpC inh detg
Cc1c(/C=N/NC(=O)CNc2ccccc2)c2ccccn2c1C(=O)c1ccccc1	2.08µM*	-16.0%	-1.6%	?	2.94µM*	-7.5%
Cc1nn(CCc2nc(-c3ccco3)cs2)c2[nH]c(=O)cc(C(F)(F)F)c12	·	-17.6%	7.1%	-11.0%	9.28µM*	-13.6%
C=CCc1ccc(OCCOCCOc2ccc(C)cc2[N+](=O)[O-])c(OC)c1	-17.7%	38.6%	-11.0%	11.2µM*	?	-13.0%
COc1cccc(C(=O)NCCSc2c(-c3ccc(F)cc3)[nH]c3ccccc23)c1OC	·	·	·	·	·	9.5%
NC(=O)C1CCN(c2nc(-c3ccc(C(F)(F)F)cc3)cs2)CC1	?	·	·	·	26.4%	·
Cc1ccc(-n2c(=O)c3sc4ccccc4c3n(CC(=O)NC3CCCC3)c2=O)cc1C	·	·	·	·	·	-7.0%
FC(F)(F)c1cccc(NC(=S)NCc2ccccc2)c1	?	-31.0%	8.2%	-10.8%	3.29µM*	0.2%
CCC(C(=O)Nc1cccc(C#N)c1)n1nc(-c2ccccc2)ccc1=O (centres undefined)	·	·	·	·	·	-1.0%
COc1cccc(C2=NN(C(=O)c3ccccc3)C(O)(C(F)(F)F)C2)c1 (centres undefined)	8.7%	-15.5%	72.7%	-8.5%	·	0.6%
C=CCn1c(SCC(=O)Nc2ccc(-c3nc4ccc(C)cc4s3)cc2)nnc1-c1ccccc1	207.1%	-8.2%	1.7%	10µM*	176.5%	?
O=C1c2ccccc2NC2CCCCCN12 (centres undefined)	-16.0%	-8.7%	27.3%	-10.2%	?	-3.1%
CC(=O)N1CCc2c(sc3c2c(=O)n(-c2ccccc2)c(=O)n3Cc2ccccc2Cl)C1	?	20.8%	-6.3%	?	11.7µM*	-2.9%
CCN(CC)CCCN1CC(O)=C(c2nc3ccccc3s2)C1=N	?	-11.6%	5.4%	11.2µM*	·	-11.8%
COc1ccc(OC)c(S(=O)(=O)N2CCN(C(=O)c3cc(C4CC4)nn3-c3ccccc3)CC2)c1	?	138.2%	-2.7%	?	9.28µM*	?
NC(=S)NS(=O)(=O)c1ccc(N)cc1	-2.0%	·	·	·	-6.2%	·
COc1ccccc1Nc1nc(-c2sc(NC(=O)c3ccc([N+](=O)[O-])cc3)nc2C)cs1	?	-35.0%	·	·	?	-3.9%
O=C1N=C(N2CCN(c3cccc4ccccc34)CC2)S/C1=C/c1cccs1	8.28µM*	-22.6%	-8.0%	6.8%	9.28µM*	-6.3%
CCOC(=O)c1sc2ncn(CC(=O)Nc3ccc(F)cc3F)c(=O)c2c1C	·	·	·	·	·	-3.7%
CCOC(=O)CCc1c(C)c2cc3c(c(C)c2oc1=O)OCN(CCc1ccccc1OC)C3	·	·	·	·	·	-6.1%
